{
  "source": "paper PMC7862700",
  "about": "“An all-to-all approach to the identification of sequence-specific readers for epigenetic DNA modifications on cytosine”",
  "test_in_all_cases": "DAPPL (digital affinity profiling via proximity ligation, sequencing); 10 mM Tris-HCl pH 7.5, 50 mM NaCl, 1 mM DTT, 4% glycerol, room temperature, 30 min; GST-TFs on glutathione beads, 16-mer random dsDNA library, 0.1% formaldehyde crosslink after washing; high values mean tight binding",
  "details_in_all_cases": "protein: recombinant; tags: N-terminal GST; dsDNA, one strand shown",
  "key": {"[1]": {"target": "ETV1 (Homo sapiens, UniProt P50549 1-477)", "sequence (P50549 whole entry, the tested form may be a part)": "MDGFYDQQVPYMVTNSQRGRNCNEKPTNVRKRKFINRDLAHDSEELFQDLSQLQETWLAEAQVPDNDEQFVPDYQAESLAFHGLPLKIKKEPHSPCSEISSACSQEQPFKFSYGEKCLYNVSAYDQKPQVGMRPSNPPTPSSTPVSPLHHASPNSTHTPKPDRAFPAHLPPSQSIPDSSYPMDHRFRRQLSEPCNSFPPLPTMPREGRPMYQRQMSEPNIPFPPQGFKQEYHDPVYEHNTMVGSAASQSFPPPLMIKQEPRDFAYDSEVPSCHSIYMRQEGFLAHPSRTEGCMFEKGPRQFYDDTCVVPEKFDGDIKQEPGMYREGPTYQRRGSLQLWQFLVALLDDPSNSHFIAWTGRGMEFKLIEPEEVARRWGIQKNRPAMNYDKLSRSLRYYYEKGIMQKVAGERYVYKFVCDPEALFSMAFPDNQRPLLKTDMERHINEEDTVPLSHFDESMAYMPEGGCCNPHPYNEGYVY", "how_it_was_run": "(§1)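 Human transcription factors carrying a GST fusion were produced in yeast, bound to glutathione beads, tagged with DNA barcodes and pooled together with a tag-only sample. Each pool was held with 200 nmole of a random double-stranded 16-mer DNA library in Tris/NaCl/DTT/glycerol buffer for 30 min at room temperature, then washed, crosslinked in 0.1% formaldehyde, proximity-ligated with BsaI/T4 ligase (1 h, 37 °C), PCR-amplified and sequenced on an Illumina NextSeq500. Binding signal is the read frequency of each hexamer for a given factor divided by its frequency in the tag-only sample.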"}, "[2]": {"target": "T1, ERF (Homo sapiens, UniProt P50548 1-548)", "T1 sequence": "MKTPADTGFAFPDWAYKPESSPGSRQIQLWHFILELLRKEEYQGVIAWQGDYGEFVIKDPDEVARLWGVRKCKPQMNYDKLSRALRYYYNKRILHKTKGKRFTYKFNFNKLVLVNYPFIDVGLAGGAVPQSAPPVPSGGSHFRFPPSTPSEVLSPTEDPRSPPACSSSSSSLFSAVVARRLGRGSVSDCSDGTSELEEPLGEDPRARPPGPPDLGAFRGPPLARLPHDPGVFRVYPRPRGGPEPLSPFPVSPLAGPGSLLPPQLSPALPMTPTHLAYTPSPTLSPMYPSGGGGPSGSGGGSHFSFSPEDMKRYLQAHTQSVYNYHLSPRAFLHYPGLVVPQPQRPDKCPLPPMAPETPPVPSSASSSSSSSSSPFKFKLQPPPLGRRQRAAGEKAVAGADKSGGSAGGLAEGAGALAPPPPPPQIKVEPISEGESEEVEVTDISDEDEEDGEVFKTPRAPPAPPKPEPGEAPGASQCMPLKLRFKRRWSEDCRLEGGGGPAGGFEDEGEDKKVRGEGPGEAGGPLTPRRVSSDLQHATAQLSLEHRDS", "how_it_was_run": "as §1"}, "[3]": {"target": "T2, ETV3L (Homo sapiens, UniProt Q6ZN32 1-361)", "T2 sequence": "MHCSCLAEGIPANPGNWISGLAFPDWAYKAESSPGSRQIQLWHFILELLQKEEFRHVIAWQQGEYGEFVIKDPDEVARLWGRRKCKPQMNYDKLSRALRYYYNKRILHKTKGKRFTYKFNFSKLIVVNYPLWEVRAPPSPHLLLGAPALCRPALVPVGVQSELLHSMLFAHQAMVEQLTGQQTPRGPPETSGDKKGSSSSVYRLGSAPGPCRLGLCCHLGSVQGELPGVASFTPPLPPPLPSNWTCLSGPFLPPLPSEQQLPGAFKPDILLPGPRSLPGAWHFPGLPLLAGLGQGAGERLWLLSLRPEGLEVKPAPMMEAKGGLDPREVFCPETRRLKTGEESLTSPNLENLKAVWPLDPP", "how_it_was_run": "as §1"}, "[4]": {"target": "T3, ETS2 (Homo sapiens, UniProt P15036 1-469)", "T3 sequence": "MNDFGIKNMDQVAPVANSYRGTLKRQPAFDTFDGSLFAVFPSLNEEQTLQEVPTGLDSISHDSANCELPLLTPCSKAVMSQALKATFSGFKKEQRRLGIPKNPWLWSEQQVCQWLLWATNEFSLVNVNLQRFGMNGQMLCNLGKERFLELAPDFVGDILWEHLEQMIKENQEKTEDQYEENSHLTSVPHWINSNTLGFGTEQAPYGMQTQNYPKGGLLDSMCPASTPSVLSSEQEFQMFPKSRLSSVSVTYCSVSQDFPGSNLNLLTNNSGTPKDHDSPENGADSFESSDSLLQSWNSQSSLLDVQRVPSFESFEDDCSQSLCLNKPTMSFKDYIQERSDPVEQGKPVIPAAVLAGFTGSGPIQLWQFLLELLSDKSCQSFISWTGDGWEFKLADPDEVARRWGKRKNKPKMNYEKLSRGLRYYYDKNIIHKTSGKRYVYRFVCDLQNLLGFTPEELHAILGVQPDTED", "how_it_was_run": "as §1"}, "[5]": {"target": "T4, SPDEF (Homo sapiens, UniProt O95238 1-335)", "T4 sequence": "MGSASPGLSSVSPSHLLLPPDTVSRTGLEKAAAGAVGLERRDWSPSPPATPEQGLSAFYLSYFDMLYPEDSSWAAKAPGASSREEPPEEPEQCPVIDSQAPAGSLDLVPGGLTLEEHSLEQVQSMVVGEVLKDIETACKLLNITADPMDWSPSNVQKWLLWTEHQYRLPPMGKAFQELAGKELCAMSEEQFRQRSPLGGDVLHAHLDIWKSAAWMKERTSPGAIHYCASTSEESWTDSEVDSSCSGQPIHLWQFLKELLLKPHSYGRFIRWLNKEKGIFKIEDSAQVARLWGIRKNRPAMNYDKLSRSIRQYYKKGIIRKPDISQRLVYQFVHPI", "how_it_was_run": "as §1"}, "[6]": {"target": "T5, ETV7 (Homo sapiens, UniProt Q9Y603 1-341)", "T5 sequence": "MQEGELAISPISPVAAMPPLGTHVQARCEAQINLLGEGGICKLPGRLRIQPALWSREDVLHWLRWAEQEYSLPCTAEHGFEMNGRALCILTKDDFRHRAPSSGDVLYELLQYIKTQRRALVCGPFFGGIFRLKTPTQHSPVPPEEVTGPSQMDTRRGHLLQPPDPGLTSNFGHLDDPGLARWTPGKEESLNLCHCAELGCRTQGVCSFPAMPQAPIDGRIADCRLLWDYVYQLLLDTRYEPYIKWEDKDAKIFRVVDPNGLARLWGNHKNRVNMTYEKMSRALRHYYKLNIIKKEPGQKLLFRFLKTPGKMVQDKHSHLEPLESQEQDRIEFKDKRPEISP", "how_it_was_run": "as §1"}, "[7]": {"target": "T6, ELF5 (Homo sapiens, UniProt Q9UKW6-2 1-255)", "T6 sequence": "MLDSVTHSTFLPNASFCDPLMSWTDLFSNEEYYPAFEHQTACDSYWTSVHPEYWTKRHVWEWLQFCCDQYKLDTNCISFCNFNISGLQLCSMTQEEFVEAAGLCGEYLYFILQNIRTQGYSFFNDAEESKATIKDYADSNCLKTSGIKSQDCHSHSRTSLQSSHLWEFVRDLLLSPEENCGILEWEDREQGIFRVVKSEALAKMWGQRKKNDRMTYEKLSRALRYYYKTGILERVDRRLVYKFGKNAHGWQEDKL", "how_it_was_run": "as §1"}, "[8]": {"target": "T7, ETV3 (Homo sapiens, UniProt P41162-2 1-143)", "T7 sequence": "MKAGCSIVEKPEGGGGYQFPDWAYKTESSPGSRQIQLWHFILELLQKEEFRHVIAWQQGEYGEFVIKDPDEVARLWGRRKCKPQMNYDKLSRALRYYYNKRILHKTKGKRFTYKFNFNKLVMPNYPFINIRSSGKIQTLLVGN", "how_it_was_run": "as §1"}, "[9]": {"target": "ETV6 (Homo sapiens, UniProt P41212 1-452)", "sequence (P41212 whole entry)": "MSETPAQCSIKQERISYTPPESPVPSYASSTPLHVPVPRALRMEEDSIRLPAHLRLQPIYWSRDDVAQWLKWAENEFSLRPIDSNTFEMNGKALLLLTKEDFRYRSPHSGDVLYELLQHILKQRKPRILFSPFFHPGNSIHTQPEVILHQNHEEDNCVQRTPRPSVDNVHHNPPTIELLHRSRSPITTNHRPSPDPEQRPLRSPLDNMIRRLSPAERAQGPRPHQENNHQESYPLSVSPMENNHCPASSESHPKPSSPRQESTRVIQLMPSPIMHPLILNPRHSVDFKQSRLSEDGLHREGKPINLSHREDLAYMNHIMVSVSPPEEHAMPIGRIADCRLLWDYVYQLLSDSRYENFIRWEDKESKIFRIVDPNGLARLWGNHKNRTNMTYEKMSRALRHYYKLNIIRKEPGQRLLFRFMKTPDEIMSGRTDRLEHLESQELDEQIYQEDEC", "how_it_was_run": "as §1"}},
  "data": [
    {"sequence": "CCCGCC", "values": [
      {"measurement": "binding signal", "setting": "[1]", "result": "1.5 fold enrichment (6-mer frequency, TF over GST control)"},
      {"measurement": "binding signal", "setting": "[2]", "result": "1.53 fold enrichment (6-mer frequency, TF over GST control)"},
      {"measurement": "binding signal", "setting": "[3]", "result": "1.56 fold enrichment (6-mer frequency, TF over GST control)"},
      {"measurement": "binding signal", "setting": "[4]", "result": "1.38 fold enrichment (6-mer frequency, TF over GST control)"},
      {"measurement": "binding signal", "setting": "[5]", "result": "1.39 fold enrichment (6-mer frequency, TF over GST control)"},
      {"measurement": "binding signal", "setting": "[6]", "result": "1.48 fold enrichment (6-mer frequency, TF over GST control)"},
      {"measurement": "binding signal", "setting": "[7]", "result": "1.45 fold enrichment (6-mer frequency, TF over GST control)"},
      {"measurement": "binding signal", "setting": "[8]", "result": "1.47 fold enrichment (6-mer frequency, TF over GST control)"},
      {"measurement": "binding signal", "setting": "[9]", "result": "1.63 fold enrichment (6-mer frequency, TF over GST control)"}
    ]}
  ]
}
